Test results reported in PubChem BioAssay (Tox21).
Inconclusive results are not listed. A number with no mark means an inactive call. Activity calls are given as the source filed them. Calls come from the whole dose curve; as a rule, active = well fitted cell-killing curve with a large enough effect in the repeat runs; inconclusive = weak or mixed curves; inactive = flat fitted curve, though single readings scatter.
% is set by controls: 0 for no effect and ±100 for the full control effect.

Experiment: qHTS RealTime-Glo MT Cell Viability Assay in HepG2 cells - 24 hour (AID 1224867); note: nearly all actives have a fitted effect of over 50% in size
Conditions: RealTime-Glo luminescence; series mostly up to 76.8 µM
Source text: U.S. Tox21 Program National Center for Advancing Translational Sciences [NCATS] NIH Chemical Genomics Center [NCGC] U.S. Environmental Protection Agency [EPA] National Institutes of Environmental Health Sciences [NIEHS] National Toxicology Program [NTP] U.S. Food and Drug Administration [FDA] Tox21 Assay Overview: Measure of cell viability is critical in the cell-base assay. Analysis of cell viability is necessary for the characterization of cell responses to cytotoxic drugs and environmental stress. A RealTime-Glo MT Cell Viability Assay to monitor cell viability in real time of continues cell culture during 40 hours of compound treatment was used to screen Tox21 10K library compounds in HepG2 cells. The RealTime-Glo MT Cell Viability Assay is a nonlytic, homogeneous, bioluminescent method to measure cell viability in real time using a simple, plate-based method. The assay involves adding NanoLuc luciferase and a cell-permeant prosubstrate to cells in culture. Viable cells reduce the proprietary prosubstrate to generate a substrate for NanoLuc luciferase. This substrate diffuses from cells into the surrounding culture medium, where it is rapidly used by the NanoLuc Enzyme to produce a luminescent signal. The signal correlates with the number of viable cells, making the assay well suited for cytotoxicity studies.
Tox21 Assay Protocol Summary: The mixture of HepG2 cell suspension and reagents were dispensed at 600cells/6 ul/well in 1536-well tissue culture treated black solid bottom plates using a Multidrop dispenser. After the assay plates were incubated at a 37 C/5% CO2 incubator for 5 hours, 23 nL of compounds dissolved in DMSO, positive and negative controls was transferred to the assay plate by a pintool work station. The plates were incubated at 37 C for 40 hours. The luminescence intensity were measured at 0h, 8h, 16h, 24h, 32h and 40h time points using ViewLux plate reader during compound treatment.
With `CC(C)(C)C(=O)CCc1ccc(Cl)cc1` the outcome was “inactive”. For `COc1cnc(NS(=O)(=O)c2ccc(N)cc2)nc1`, the outcome was “inactive”. In the case of `CCCCc1ccc(Cl)cc1`, the outcome is reported as “inactive”. For `C=CCN(CC=C)CC=C`, the outcome was “inactive”. In the case of `CC(C)(C)c1ccc(C(=O)CCCCl)cc1`, the outcome is reported as “inactive”. With `CCCCC(CC)CCC(CC(C)C)OS(=O)(=O)O` (stereo not given) the outcome was “inactive”. With `Cc1ccccc1C#N` the outcome was “inactive”. With `C[C@H]1COc2c(C3(N)CC3)c(F)cc3c(=O)c(C(=O)O)cn1c23` the outcome was “inactive”. With `CN(C)CCC[C@@]1(c2ccc(F)cc2)OCc2cc(C#N)ccc21` the outcome was “inactive”. For `CN(C)c1ccncc1`, the outcome was “inactive”. For `NC(=O)CC[C@@H](N)C(=O)O`, the outcome was “inactive”. With `Cc1ccc(O)c(C(=O)c2ccccc2)c1` the outcome was “inactive”. With `CNCCc1ccccn1` the outcome was “inactive”. For `COc1cc(S(N)(=O)=O)cc(C(=O)O)c1OC`, the outcome was “inactive”. In the case of `COC(=O)c1c(C)cc(O)c(C)c1O`, the outcome is reported as “inactive”. In the case of `CC12CCCC=C1C(=O)OC2=O` (stereo not given), the outcome is reported as “inactive”. In the case of `CC1(C)CC(N)CC(C)(C)N1`, the outcome is reported as “inactive”. In the case of `CCOC(=O)CN1CCCC1=O`, the outcome is reported as “inactive”. Work on `C=CCCCCCCCCCCCCCC` yielded an activity change, negative = cytotoxicity of 0.31% [at 15.8 µM]. With `CC(C)C[P+](C)(CC(C)C)CC(C)C` the outcome was “inactive”. With `Cc1cc(C)c(C)c(C)c1` the outcome was “inactive”. In the case of `C[n+]1ccccc1/C=N/O`, the outcome is reported as “inactive”. With `COC(=O)c1ccc(C(=O)O)cc1` the outcome was “inactive”. In the case of `Nc1cc(S(=O)(=O)O)ccc1O`, the outcome is reported as “inactive”. For `N#Cc1ccccc1C#N`, the outcome was “inactive”. In the case of `O=C1CCCc2c(O)cccc21`, the outcome is reported as “inactive”. With `O=C(O)COc1ccc2ccccc2c1` the outcome was “inactive”. With `Clc1ccc2c(c1)Nc1ccccc1S2` the outcome was “inactive”. In the case of `CC/C=C/CCCCCCCCCCOC(C)=O`, the outcome is reported as “inactive”. For `CC1(C)S[C@@H]2[C@H](NC(=O)Cc3ccccc3)C(=O)N2[C@H]1C(=O)O` (tested in a mixture with another compound), the outcome was “inactive”. In the case of `COc1cc2nc(N3CCN(C(=O)C4CCCO4)CC3)nc(N)c2cc1OC` (stereo not given), the outcome is reported as “inactive”. In the case of `CCCCS`, the outcome is reported as “inactive”. In the case of `CC(O)C(CO)C(C)O` (stereo not given), the outcome is reported as “inactive”. With `O=C(O)Cc1ccccc1Oc1ccc(Cl)cc1Cl` the outcome was “inactive”. In the case of `CCC(C)(C)C`, the outcome is reported as “inactive”. With `CC(C)(C)OC(=O)c1ccccc1C(=O)O` the outcome was “inactive”. In the case of `Nc1nc(Cl)cc(Cl)n1`, the outcome is reported as “inactive”. For `C=CC(C)(CCC=C(C)C)OC(=O)C(C)C` (stereo not given), the outcome was “inactive”. For `CC(C)(C)NCC(O)COc1cccc2c1CCC(=O)N2` (stereo not given), the outcome was “inactive”. In the case of `CCCCCCCCCCCCCCCC/C=C/C1CC(=O)OC1=O` (stereo not given), the outcome is reported as “inactive”.
